# Activity calls are given as the source filed them. The rule behind the calls is not given here.
# Biological target: Dual specificity protein kinase CLK1 (Homo sapiens) (UniProt P49759)
# Assay: CLK1 binders by thermal stabilization, biophysical, recombinant human kinase, DSF (AID 382)
# Details: buffer 10 mM HEPES, stronger effect = higher value
# [1] = measured here: replicate experiment 2, at 10 µM, run 2, protein 2 µM, NaCl 150 mM
# Sequence of Dual specificity protein kinase CLK1 (Homo sapiens) (P49759 whole entry, looked up): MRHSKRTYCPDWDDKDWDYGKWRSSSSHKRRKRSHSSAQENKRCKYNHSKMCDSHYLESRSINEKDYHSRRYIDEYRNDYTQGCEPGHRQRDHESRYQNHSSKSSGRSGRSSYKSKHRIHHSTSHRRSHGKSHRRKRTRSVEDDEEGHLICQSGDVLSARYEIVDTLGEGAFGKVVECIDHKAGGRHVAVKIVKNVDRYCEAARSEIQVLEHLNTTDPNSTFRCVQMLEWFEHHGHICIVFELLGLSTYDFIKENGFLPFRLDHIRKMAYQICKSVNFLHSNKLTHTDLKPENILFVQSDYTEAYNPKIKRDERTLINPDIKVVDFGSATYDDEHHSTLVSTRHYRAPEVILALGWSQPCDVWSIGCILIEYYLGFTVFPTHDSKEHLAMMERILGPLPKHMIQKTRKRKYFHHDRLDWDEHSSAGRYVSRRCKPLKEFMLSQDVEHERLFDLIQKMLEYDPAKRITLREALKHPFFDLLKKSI
smiles,measurement,setting,value
N#C/C(=C1\Nc2ccccc2S1)c1ccnc(NCCc2cccnc2)n1,Tm shift,"at 10 µM, protein 2 µM, pH 7.5, NaCl 150 mM, with 50 µM L-Arg/L-Glu (1:1)",5.9 Celsius (active)
Cc1c2ccncc2c(C)c2c1[nH]c1ccccc12,Tm shift,"at 10 µM, protein 2 µM, pH 7.5, NaCl 150 mM, with 50 mM Arg/Glu",3.3 Celsius (active)
CCn1cnc2c(Nc3cccc(Cl)c3)nc(N[C@@H]3CCCC[C@@H]3N)nc21,Tm shift,[1],4.5 Celsius
COc1ccc2c(c1)/C(=C/c1cnc[nH]1)C(=O)N2,Tm shift,[1],3.4 Celsius
